Data taken from the supplement of paper PMC6555819.

Experiments:
Experiment in all cases: PBM binding z-score (relative to random genomic background probes); higher = stronger binding; sequences stand for … in GC…GCGATTGACAGCGTAGAATGAAGG
[1] = tested on: FXR:RXRa (NR concentration 270 nM, RXRa partner concentration 90 nM)
Procedure, shortened: (§1)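 For binding z-scores, the reference was random background probes on custom Agilent 4×180K protein-binding microarrays. These arrays were incubated 1 h with ligand-free nuclear receptor dimers in PBS pH 7.4, 2% milk, 0.02% Triton X-100, 1 mM DTT, 0.2 mg/mL BSA and 0.4 mg/ml salmon testes DNA. Fluorescence was scanned after antibody detection of each partner (one per run) and regression-normalized.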

[2] = tested on: LXRa:RXRa (NR concentration 270 nM, RXRa partner concentration 90 nM)
Procedure, shortened: as §1

[3] = tested on: LXRa homodimer (NR concentration 270 nM)
Procedure, shortened: as §1

[4] = tested on: LXRb:RXRa (NR concentration 270 nM, RXRa partner concentration 90 nM)
Procedure, shortened: as §1

[5] = tested on: LXRb homodimer (NR concentration 270 nM)
Procedure, shortened: as §1

[6] = tested on: PPARa:RXRa (NR concentration 270 nM, RXRa partner concentration 90 nM)
Procedure, shortened: as §1

[7] = tested on: PPARg:RXRa (NR concentration 180 nM, RXRa partner concentration 90 nM)
Procedure, shortened: as §1

[8] = tested on: PPARg:RXRa 270nM:90nM, anti-RXR (NR concentration 270 nM, RXRa partner concentration 90 nM)
Procedure, shortened: as §1

[9] = tested on: PPARg:RXRa 30nM:10nM, anti-RXR (NR concentration 30 nM, RXRa partner concentration 10 nM)
Procedure, shortened: as §1

[10] = tested on: PPARg:RXRa 90nM:30nM, anti-RXR (NR concentration 90 nM, RXRa partner concentration 30 nM)
Procedure, shortened: as §1

Row | Sequence | PBM binding z-score [1] | PBM binding z-score [2] | PBM binding z-score [3] | PBM binding z-score [4] | PBM binding z-score [5] | PBM binding z-score [6] | PBM binding z-score [7] | PBM binding z-score [8] | PBM binding z-score [9] | PBM binding z-score [10]
1 | TAGTCTAGGTCAGATCGGGCCAGTATACGCTATA | 1.81 | 1.91 | 0.186 | 1.13 | 1.4 | 2.38 | 2.36 | 2.4 | 0.965 | 1.92
2 | CCTTACGGGTCACTGACAGGTTATCGCATTTGGA | 5.35 | 4.35 | 0.422 | 3.38 | 0.0444 | 5.12 | 4.53 | 4.36 | 1.04 | 2.96
3 | TCGTGTAGATCAATAGAGGTTAAGAAAGTGCGCT | 0.712 | 3.48 | 0.576 | 1.76 | -0.163 | 1.86 | 0.088 | 1.57 | 2.53 | 2.13
4 | AGAATGAGGTTACCCAAGATCAGGGAAACGCTTG | 1.63 | 5.76 | -0.558 | 2.48 | -0.333 | 3.05 | 2.29 | 2.2 | 0.837 | 1.49
5 | TCTGCTAGGTCAGTTGGTCAGCGAACGAGCTGCC | 1.05 | 0.587 | -0.495 | 0.166 | 0.433 | 1.57 | 0.47 | 1.87 | 1.06 | 1.38
6 | GCTAGTTGGTCACTAAAAGGTCACACACCGGTCG | 3.49 | 4.28 | 4.38 | 4.27 | 0.864 | 4.44 | 2 | 3.69 | 0.993 | 2.6
7 | CAAACTAGGTCAAGAGGTCTAAGTCCGCTTCCCG | 3.48 | 2.8 | 0.46 | 1.7 | -0.0852 | 4.97 | 7.75 | 6.93 | 4.73 | 6.71
8 | CCTAGCTGGCCAGGGTCACTCAAGCATTTCGCTT | 1.96 | 1.65 | -0.664 | 1.94 | -1.02 | 2.99 | -0.0183 | 1.17 | -0.834 | -0.172
9 | GTACCAAGGTTAATAGGTCGTTGATGAGTAGGCG | 2.13 | 1.67 | 0.289 | 1.34 | -0.213 | 3.18 | 3 | 3.43 | 1.01 | 2.5
10 | ATCTCTAGGTAAGACTCAGTTGAGTGAAGAACGC | 0.19 | 0.256 | -0.143 | 0.303 | 0.234 | -0.0553 | 0.0512 | 0.121 | -0.116 | -0.195
11 | GCTCGGAGGACAAGGTGAGAGCTTTGTCCGTAGA | -0.399 | -0.339 | -1.2 | -0.463 | -1.12 | -0.0348 | -0.809 | -0.0501 | -1.12 | -0.422
12 | CCGACTGGGGCAAGGTTAGCATAACGCACAGCCA | -0.312 | -0.11 | -0.322 | -0.208 | -1.24 | 1.23 | 2.6 | 3.06 | 0.844 | 2.39
13 | CCTCGGAGGCCAACAGGAGGTCAGAGCTGCCAGA | 1.54 | 2.49 | 1.48 | 1.58 | -0.663 | 2.29 | 0.0544 | 0.339 | -0.921 | -0.26
14 | TCTAGTAGTTGATTAGGGCAACCGAAACAGCGGA | 0.323 | 0.0277 | -0.246 | 0.0544 | -0.448 | 0.658 | 0.17 | 1.41 | 2.74 | 2.06
15 | GCTAGTTGGTCAGTAATAGGTCACACACCGGTCG | 1.19 | 1.72 | 1.74 | 1.77 | 0.0415 | 2.79 | 1.44 | 2.52 | 0.756 | 1.82
16 | ATCTAAAGGTCGACGAGGTGAGTATACACCGTTT | 4.77 | 4.07 | 0.832 | 3.04 | 0.727 | 4.38 | 3.31 | 3.51 | 1.21 | 2.67
17 | TCATAAAGGTAAATGCTAGGTGAAAGTCCGATCT | 1.41 | 1.31 | 0.158 | 0.935 | -0.29 | 1.55 | 0.57 | 2.52 | 4.21 | 3.45
18 | ACAGACAGGTGATGCAGGTAACTCAGGCTATCAT | -0.0955 | -0.176 | -0.459 | -0.222 | -0.442 | 0.00895 | 0.577 | -0.188 | -0.309 | -0.256
19 | AGAATGAGGTTATTAAGATCACGGAATTGCGGTC | 1.57 | 1.78 | 0.215 | 1.57 | 0.0573 | 3.18 | 1.99 | 2.7 | 0.647 | 1.6
20 | TCTTGTATATCAAGCAGGTTAAGAAAGCCTGAGT | 0.234 | 0.335 | 0.0276 | 0.678 | 0.189 | 0.992 | -0.217 | 1.47 | 2.86 | 1.86
21 | ACTCGGAGGACAAAGGTCAGAGCTACGCCAGTGA | 4.09 | 4.15 | 1.61 | 3.4 | 0.202 | 4.93 | 7.6 | 7.06 | 5.63 | 7.83
22 | TCATTTAGGTAAAAGGTGAAAGTCGGTGTGGTAA | 1.72 | 1.89 | 0.427 | 1.95 | 0.881 | 5.05 | 8.63 | 8.2 | 9.56 | 9.37
23 | TCTATTAGTTGAAGGGCAACAGACGAGTCCGTTT | 0.85 | 0.613 | 0.367 | 0.805 | 0.326 | 0.993 | 0.441 | 2.09 | 3.73 | 2.9
